# Screening data deposited in PubChem by National Center for Advancing Translational Sciences (NCATS).
# Nrf2 block = Nrf2 pathway inhibition; A549 ARE-Fluc reporter, luciferase luminescence, 18-24 h; Potency, µM (top dose mostly 46 µM), for the others: at the highest dose activity change, negative = inhibition, hits mostly inhibitors; 360,000 tested, 2.1% active; also: potency is read from the fitted curve at half-maximal effect; % is scaled to controls: 0 for no effect and ±100 for the full control effect; nearly all actives have a fitted effect of over 60% in size
#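 Quantitative HTS in A549 cells stably bearing an antioxidant response element-firefly luciferase construct. Inhibition of Nrf2-driven transcription was scored by luminescence after 18-24 h of compound exposure at 37 °C.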
# Nrf2 ARE act = activators of Nrf2 (ARE) signaling. AREc32 ARE-luciferase reporter (MCF7-derived line), luminescence, 24 h. Potency, µM (doses to about 46.1 µM), for inactives: at the top dose activation, most hits filed as activators. 410,000 tested, 0.31% active. AID 624171; also: potency is read from the fitted curve at half-maximal effect; % of control where 0% means no effect; nearly all actives have a fitted effect of over 65% in size
#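 Nrf2 activation is followed as ARE-luciferase induction in the AREc32 line after one day of compound treatment; luminescence is read with Steady-Glo.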
# LDHA inh = inhibitors of human lactate dehydrogenase A. 480,000 tested, 0.15% active. activity change, % (values are at about 110 or 230 µM). purified LDHA, NADH/diaphorase-resazurin fluorescence; stronger effect = lower value; in the data active = activity change below about -30%; inconclusive = mostly about -25% to -30%;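 also: plate controls were DMSO wells for no effect and wells without enzyme for full effect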
#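 LDH5 2 nM; NADH 0.06 mM, pyruvate 0.2 mM; 200 mM Tris pH 7.4, EDTA, Tween-20; 5 min RT. Detection: diaphorase 0.133 mg/mL + resazurin 37 µM, fluorescence ex540/em590 at 0 and 20 min; normalized to enzyme-free and DMSO wells.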
# IDH1 R132H inh = human IDH1 R132H inhibition; IDH1-R132H enzyme, NADPH consumption, diaphorase/resazurin fluorescence; O75874; 390,000 tested, 0.093% active; Potency, µM (highest dose often 76.6 µM), for the others: at the top dose activity change, negative = inhibition, most hits filed as inhibitors; also: potency is read from the fitted curve at half-maximal effect; % is scaled to controls: 0 for no effect and ±100 for the full control effect; nearly all actives have a fitted effect of over 65% in size
#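 IDH1-R132H (0.5 ug/mL dispensed) in pH 7.5 Tris buffer was preincubated 30 min with compound, then given a substrate mix of 0.016 mM NADPH and 2 mM alpha-KG for 80 min at room temperature; remaining NADPH was read by diaphorase/resazurin fluorescence.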
# ALOX12 inh = ALOX12 (human) lipoxygenase inhibition; purified 12hLO, xylenol orange hydroperoxide absorbance; Potency, µM (top dose mostly 108 µM), inactives show at the highest dose activity change, negative = inhibition, actives largely listed as inhibitors; AID 1671190; P18054; 580,000 tested, 1.1% active; also: potency is read from the fitted curve at half-maximal effect; % is scaled to controls: 0 for no effect and ±100 for the full control effect
# Target sequence (P18054 whole entry, looked up): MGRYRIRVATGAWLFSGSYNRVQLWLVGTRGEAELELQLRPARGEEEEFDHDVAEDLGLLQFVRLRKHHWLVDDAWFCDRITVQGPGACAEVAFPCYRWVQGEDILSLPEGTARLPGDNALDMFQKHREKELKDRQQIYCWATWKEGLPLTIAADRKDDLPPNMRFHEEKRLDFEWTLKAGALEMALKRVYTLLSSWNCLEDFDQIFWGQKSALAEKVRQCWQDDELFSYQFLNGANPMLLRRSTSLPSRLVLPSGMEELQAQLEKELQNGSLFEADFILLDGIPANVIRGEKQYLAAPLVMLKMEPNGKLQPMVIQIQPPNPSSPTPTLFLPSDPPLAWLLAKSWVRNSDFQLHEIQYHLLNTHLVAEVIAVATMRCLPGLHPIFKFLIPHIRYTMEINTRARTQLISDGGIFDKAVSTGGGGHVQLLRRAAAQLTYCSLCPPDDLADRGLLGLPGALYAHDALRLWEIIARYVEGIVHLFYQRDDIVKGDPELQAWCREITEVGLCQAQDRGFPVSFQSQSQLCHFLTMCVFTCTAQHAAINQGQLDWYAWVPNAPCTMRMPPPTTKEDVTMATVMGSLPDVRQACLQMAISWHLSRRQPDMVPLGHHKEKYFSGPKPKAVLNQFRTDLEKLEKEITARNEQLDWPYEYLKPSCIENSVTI
#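 Purified human 12hLO (150 nM final) in 25 mM Hepes, 0.01% Triton X-100, pH 7.0 was preincubated 15 min at room temperature with compound. Then 40 uM arachidonic acid was added, 30 min. Hydroperoxide was read by Fe-XO absorbance ratio 573/405 nm.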
# A549 tox-1 = counter-screen for Nrf2 inhibitors: cytotoxicity in A549 cells; AID 504648; 390,000 tested, 0.16% active; A549 ARE-Fluc cells, CellTiter-Fluor viability, 18-24 h; Potency, µM (highest dose often 46 µM), for inactives: at the top dose activity change, negative = cytotoxicity, actives largely listed as inhibitors; also: potency is read from the fitted curve at half-maximal effect; % is scaled to controls: 0 for no effect and ±100 for the full control effect
#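 Cytotoxicity counterscreen: CellTiter-Fluor fluorescence was measured in A549 ARE_Fluc cells after 18-24 h of compound exposure in a concentration series. The subsequent BugLite luminescent read reports ARE-luciferase activity.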
# FLuc enzyme inh = blocks purified firefly luciferase in Nrf2 counterscreen; shares compounds with Nrf2 block; purified firefly luciferase, luminescence inhibition; Potency, µM (doses to about 57.5 µM), inactives show top-dose activity change, negative = inhibition, usual class: inhibitors; 1,400 tested, 4% active; also: potency is read from the fitted curve at half-maximal effect; % is scaled to controls: 0 for no effect and ±100 for the full control effect; nearly all actives have a fitted effect of over 65% in size
# A549 tox-2 = A549 cytotoxicity, Nrf2 inhibitor counterscreen. 1,400 tested, 2% active. shares compounds with Nrf2 block. AID 720523. Potency, µM (titrated, usually from 46.1 µM), for the others: at the highest dose activity change, negative = cytotoxicity, hits mostly inhibitors. A549 ARE-Fluc cells, cytotoxicity counterscreen;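 also: potency is read from the fitted curve at half-maximal effect; cells exposed to compounds for 18 to 24 hours; % is scaled to controls: 0 for no effect and ±100 for the full control effect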
# Nrf2 ARE inh = reduces Nrf2 ARE reporter signal in A549 cells | shares compounds with Nrf2 block | A549 ARE-firefly luciferase reporter, luminescence | Potency, µM (series often up to 46.1 µM), for the others: top-dose activity change, negative = inhibition, actives largely listed as inhibitors | 1,400 tested, 74% active | AID 720524; also: potency is read from the fitted curve at half-maximal effect; % is scaled to controls: 0 for no effect and ±100 for the full control effect; nearly all actives have a fitted effect of over 65% in size
# The depositor's hits bear a star; ? = inconclusive; . = not tested or not shown; [ ] = another dose, or the depositor's remark. Compounds with a hit are over-represented: about 2.7% of the library has one in this group of screens. Unless noted, calls follow the shape of the dose curve; as a rule, active = well fitted curve in the direction sought with a large enough effect; inconclusive = small, poorly fitted or top-dose-only effect, or another doubt; inactive = no such curve, though single readings can be large; an effect the other way counts as inactive or inconclusive.
SMILES,Nrf2 block,Nrf2 ARE act,LDHA inh,IDH1 R132H inh,ALOX12 inh,A549 tox-1,FLuc enzyme inh,A549 tox-2,Nrf2 ARE inh
COCCn1c(=O)[nH]c(=O)c2c3c(cnc21)C(=O)CC(c1cccs1)C3 (centres undefined),.,.,16,.,?,.,.,.,.
Cc1ccc2nc(/N=C(\N)NC(=O)c3ccccc3)nc(C)c2c1,.,.,2,.,0%,.,.,.,.
CCOc1ccc(S(=O)(=O)NCc2ccncc2)cc1,0.41µM*,0%,-7,3%,2%,-29%,0%,-9%,0.65µM*
Nc1cccc2c1C(=O)N(CC(=O)NC13CC4CC(CC(C4)C1)C3)C2=O,-12%,-1%,-14,13%,?,?,.,.,.
CCCC(=O)NC(c1cccs1)c1cc(Cl)c2cccnc2c1O (centres undefined),5.2µM*,-2%,1,-6%,31%,-17%,1%,-20%,7.3µM*
CCOC(=O)C1CCCN(C(=O)c2cc3c(Cl)nc4ccccc4c3s2)C1 (centres undefined),5.8µM*,-3%,-4,26%,4%,0%,-1%,0%,8.2µM*
CCOc1cccc(/C=C(/C#N)c2nc3ccccc3[nH]2)c1,.,.,-2,.,12%,.,.,.,.
Cc1cc2c(=Cc3ccc(N(C)C)cc3)c3ccccc3n2[n+]1C,2.6µM*,-1%,24,3%,-57%,16µM*,-22%,?,6.5µM*
N=c1ccn(Cc2ccc(F)cc2)cc1,2.3µM*,-1%,-8,3%,151%,-13%,?,21µM*,23µM*
CCCC(=O)Nc1nc(C)c(-c2csc(Nc3ccc(Cl)cc3)n2)s1,7.3µM*,9%,-3,3%,?,?,17µM*,-17%,?
O=C(/C=C/c1ccccc1)c1cc2ccccc2oc1=O,.,.,2,.,13%,.,.,.,.
C/C(=N/Nc1ccc(F)cc1F)c1cc(Cl)ccc1Cl,.,.,0,.,?,.,.,.,.
O=C(OCc1ccccc1)N1CCC2CC1c1cc(-c3ccc(F)cc3)ccc12 (centres undefined),?,7%,-1,-1%[38.3 µM],-24%,10%,.,.,.
Cc1ccc(NC(=O)CN2CCOCC2)cc1S(=O)(=O)N1CCCCC1,0%,0%,-2,-5%,-1%,0%,.,.,.
CCOc1ccc(OCc2ccc(C(=O)NN=Cc3ccc[nH]3)cc2)cc1,1.8µM*,3%,-4,3%,-11%,?,-10%,?,1.8µM*
NC(=O)COC(=O)c1ccccc1Nc1ccc(SC(F)F)cc1,?,5%,2,3%,?,0%,.,.,.
CC(=O)N1CCOc2ccc(S(=O)(=O)N3CCC(C(=O)Nc4ccc(C)cc4)CC3)cc21,?,-1%,-8,-5%,-8%,1%,.,.,.
C/C(=C/C(=O)C(F)(F)F)N1CCN(C/C=C/c2ccccc2)CC1,.,.,7,.,?,.,.,.,.
O=C(Nc1ccc(-c2nc3cc(Cl)ccc3o2)cc1)C(F)(F)F,.,.,-2,.,6%,.,.,.,.
CC(Nc1sc(S(C)(=O)=O)nc1S(=O)(=O)c1ccc(Cl)cc1)c1ccccc1 (centres undefined),.,.,-13,.,-6%,.,.,.,.
CC(/C=N/NC(=O)c1cccs1)=C\c1ccco1,?,14µM*,9,3%,-4%,1%,.,.,.
Cc1cc(C(=O)COC(=O)c2cc3ccccc3oc2=O)c(C)n1C1CC1,.,.,3,.,-21%,.,.,.,.
Cc1cc(OCc2nc(N)nc(N)c2-c2ccc(Cl)c(Cl)c2)ccc1[N+](=O)[O-],8.2µM*,11%,-2,1%,-8%,17%,-10%,-4%,15µM*
Cc1ccc(-n2c(-c3ccc(Cl)cc3)c[n+]3c2CCC3)cc1,3.7µM*,0%,-2,1%,200%,-15%,3%,-2%,-36%
O=C(NCCc1ccccc1)c1ccc(CSc2nc3cccnc3n2Cc2ccccc2)cc1,?,1%,-4,-10%,1%,-14%,.,.,.
COc1ccccc1OCC(=O)Nc1nn2cc(-c3ccccc3)nc2s1,.,.,0,.,?,.,.,.,.
O=[N+]([O-])c1ccc(N/N=C/c2sc(N3CCOCC3)nc2-c2ccccc2)c(S(=O)(=O)Nc2ccc(Cl)cc2)c1,1.5µM*,0%,-3,14%,0%,2.6µM*,-23%,?,3.3µM*
Cc1ccc(Cl)cc1N1CCN(C(=O)CSc2nnc3n2C(C)(C)Cc2ccccc2-3)CC1,6.5µM*,0%,-9,4%,8%,?,0%,?,6.5µM*
